Reference: PubChem BioAssay (NCI)
This is part of a sample that, as a whole, favours compounds with a hit. Of some 79,000 tested, about 15% had one in any assay. Unmarked numbers belong to inactive results. Activity calls are given as the source filed them. Cut-off read from the data, not from the text of the source: active = growth inhibition above about 70%; inactive = the rest.

Legend:
[1] = NCI Yeast Anticancer Drug Screen. Data for the rad52 strain (AID 147);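 note: 0% = growth of vehicle-treated control cultures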; details: S. cerevisiae rad52 mutant growth inhibition, active compounds read high
In short: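 DNA repair-defective yeast; compound exposure; growth scored against vehicle controls.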

[2] = NCI Yeast Anticancer Drug Screen. Data for the wt1 strain (AID 149);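 note: 0% = growth of vehicle-treated wt1 cultures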; details: S. cerevisiae wt1 strain (SPY 50644) growth inhibition, active compounds read high
In short: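 Vehicle-normalised growth inhibition; strain wt1; compound exposure.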

[3] = NCI Yeast Anticancer Drug Screen. Data for the rad50EPP+ strain (AID 151);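 note: 0% = growth of vehicle-treated control cultures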; details: S. cerevisiae rad50 mutant strain, active compounds read high
In short: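 rad50EPP+ yeast treated with test compounds. Readout: growth vs vehicle control.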

[4] = NCI Yeast Anticancer Drug Screen. Data for the rad50 strain (AID 155);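 note: 0% = growth of vehicle-only cultures of the same strain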; details: S. cerevisiae rad50 strain growth inhibition, active compounds read high
In short: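 A DNA repair-deficient yeast mutant serves as the test organism; compound-induced growth inhibition is calculated against vehicle-treated cells.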

[5] = NCI Yeast Anticancer Drug Screen. Data for the mec2-1 strain (AID 157); details: S. cerevisiae mec2-1 strain, active compounds read high
In short: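 Growth inhibition is read against vehicle-treated controls after compound exposure of the mec2-1 yeast strain, which is defective in DNA damage repair or cell cycle control.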

[6] = NCI Yeast Anticancer Drug Screen. Data for the rad14 strain (AID 159);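 note: 0% = growth of vehicle-treated control cultures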; details: S. cerevisiae rad14 strain growth inhibition, active compounds read high
In short: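 Vehicle-treated cultures served as the baseline for growth inhibition of a DNA repair-mutant yeast strain exposed to each compound.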

[7] = NCI Yeast Anticancer Drug Screen. Data for the sgs1 mgt1 strain (AID 161);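 note: 0% = growth of cultures given vehicle only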; details: S. cerevisiae sgs1 mgt1 strain, active compounds read high
In short: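 Compounds are added to genetically altered yeast, and growth is compared with cultures given vehicle alone to give percent inhibition.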

[8] = NCI Yeast Anticancer Drug Screen. Data for the CLN2oe strain (AID 163);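 note: 0% = growth of vehicle-only control cultures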; details: S. cerevisiae CLN2oe strain, active compounds read high
In short: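 Compound-treated yeast; growth vs vehicle ctrl = % inhibition. Genetically altered strain (cell-cycle control).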

[9] = NCI Yeast Anticancer Drug Screen. Data for the cln2 rad14 strain (AID 165);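 note: 0% = growth equal to vehicle treated cultures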; details: S. cerevisiae cln2 rad14 strain, active compounds read high
In short: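 Growth inhibition, relative to vehicle-treated controls, is the read-out. The test organism is a yeast strain with defined genetic alterations, cln2 rad14.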

[10] = NCI Yeast Anticancer Drug Screen. Data for the bub3 strain (AID 167); details: S. cerevisiae bub3 mutant strain, active compounds read high
In short: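 Inhibition values come from growth of compound-treated mutant yeast normalised to vehicle-treated controls.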

[11] = NCI Yeast Anticancer Drug Screen. Data for the wt2 strain (AID 169);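 note: 0% = growth of vehicle-treated yeast cultures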; details: S. cerevisiae wt2 strain growth inhibition, active compounds read high
In short: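 Compound exposure of yeast; growth compared with vehicle controls; inhibition reported.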

[12] = NCI Yeast Anticancer Drug Screen. Data for the mlh1 strain (AID 171);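 note: 0% = growth of vehicle-treated control cultures of the same strain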; details: S. cerevisiae mlh1 strain growth inhibition, active compounds read high
In short: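 Compounds are applied to a genetically altered yeast strain, and its growth is compared with that of vehicle-treated cultures to give percent inhibition.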

[13] = NCI Yeast Anticancer Drug Screen. Data for the sgs1 strain (AID 173);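 note: 0% = growth of vehicle-only control cultures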; details: S. cerevisiae sgs1 mutant, active compounds read high
In short: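 Compounds applied to genetically altered yeast; growth compared with vehicle-treated cultures to give % inhibition.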

[14] = NCI Yeast Anticancer Drug Screen. Data for the mlh1 rad18 strain (AID 175); details: S. cerevisiae mlh1 rad18 strain growth inhibition, active compounds read high
In short: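 Cells of a genetically altered yeast strain, deficient in DNA damage repair, were treated with compound. Their growth was then compared with that of vehicle-treated cultures to give inhibition.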

[15] = NCI Yeast Anticancer Drug Screen. Data for the rad18 strain (AID 177); details: S. cerevisiae rad18 mutant growth inhibition, active compounds read high
In short: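 Compounds are applied to a repair-deficient yeast strain, and growth is compared with that of vehicle-treated cultures to give percent inhibition.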

[16] = at 5.0 µM (retest, dose inferred, filed as 0.5)
[17] = at 50.0 µM (retest, dose inferred, filed as 5.0)

## CC(C)(C)c1ccc(O)c(C(c2ccc([N+](=O)[O-])cc2)c2cc(C(C)(C)C)ccc2O)c1
[1]; at 1.2 µM
  growth inhibition: 29%
[1]; at 3.7 µM
  growth inhibition: 24%
[1]; at 11.0 µM
  growth inhibition: 57%
[1]; at 33.0 µM
  growth inhibition: 79% (active)
[1]; at 100.0 µM
  growth inhibition: 84% (active)
[2]; at 1.2 µM
  growth inhibition: -2%
[2]; at 3.7 µM
  growth inhibition: -4%
[2]; at 11.0 µM
  growth inhibition: 42%
[2]; at 33.0 µM
  growth inhibition: 81% (active)
[2]; at 100.0 µM
  growth inhibition: 90% (active)
[3]; at 1.2 µM
  growth inhibition: 7%
[3]; at 3.7 µM
  growth inhibition: -8%
[3]; at 11.0 µM
  growth inhibition: -24%
[3]; at 33.0 µM
  growth inhibition: -14%
[3]; at 100.0 µM
  growth inhibition: -10%
[4]; at 1.2 µM
  growth inhibition: 19%
[4]; at 3.7 µM
  growth inhibition: 14%
[4]; [16]
  growth inhibition: 21%
[4]; at 11.0 µM
  growth inhibition: 61%
[4]; at 33.0 µM
  growth inhibition: 85% (active)
[4]; [17]
  growth inhibition: 88% (active)
[4]; at 50.0 µM
  growth inhibition: 84.3% (active)
[4]; at 100.0 µM
  growth inhibition: 92% (active)
[5]; at 1.2 µM
  growth inhibition: -1%
[5]; at 3.7 µM
  growth inhibition: 14%
[5]; [16]
  growth inhibition: 7%
[5]; at 11.0 µM
  growth inhibition: 57%
[5]; at 33.0 µM
  growth inhibition: 85% (active)
[5]; [17]
  growth inhibition: 94% (active)
[5]; at 50.0 µM
  growth inhibition: 89% (active)
[5]; at 100.0 µM
  growth inhibition: 92% (active)
[6]; at 1.2 µM
  growth inhibition: -9%
[6]; at 3.7 µM
  growth inhibition: -24%
[6]; at 11.0 µM
  growth inhibition: 14%
[6]; at 33.0 µM
  growth inhibition: 71% (active)
[6]; at 100.0 µM
  growth inhibition: 90% (active)
[7]; [16]
  growth inhibition: 29%
[7]; [17]
  growth inhibition: 93% (active)
[7]; at 50.0 µM
  growth inhibition: 29.1%
[8]; at 1.2 µM
  growth inhibition: 2%
[8]; at 3.7 µM
  growth inhibition: 19%
[8]; at 11.0 µM
  growth inhibition: 38%
[8]; at 33.0 µM
  growth inhibition: 80% (active)
[8]; at 100.0 µM
  growth inhibition: 91% (active)
[9]; [16]
  growth inhibition: 43%
[9]; [17]
  growth inhibition: 93% (active)
[9]; at 50.0 µM
  growth inhibition: 82.8% (active)
[10]; at 1.2 µM
  growth inhibition: 9%
[10]; at 3.7 µM
  growth inhibition: 16%
[10]; [16]
  growth inhibition: 33%
[10]; at 11.0 µM
  growth inhibition: 53%
[10]; at 33.0 µM
  growth inhibition: 88% (active)
[10]; [17]
  growth inhibition: 94% (active)
[10]; at 50.0 µM
  growth inhibition: 84.2% (active)
[10]; at 100.0 µM
  growth inhibition: 92% (active)
[11]; at 1.2 µM
  growth inhibition: -16%
[11]; at 3.7 µM
  growth inhibition: -19%
[11]; at 11.0 µM
  growth inhibition: 46%
[11]; at 33.0 µM
  growth inhibition: 81% (active)
[11]; at 100.0 µM
  growth inhibition: 83% (active)
[12]; at 1.2 µM
  growth inhibition: 12%
[12]; at 3.7 µM
  growth inhibition: 6%
[12]; at 11.0 µM
  growth inhibition: 29%
[12]; at 33.0 µM
  growth inhibition: 90% (active)
[12]; at 100.0 µM
  growth inhibition: 93% (active)
[13]; at 1.2 µM
  growth inhibition: 22%
[13]; at 3.7 µM
  growth inhibition: 13%
[13]; at 11.0 µM
  growth inhibition: 40%
[13]; at 33.0 µM
  growth inhibition: 82% (active)
[13]; at 100.0 µM
  growth inhibition: 93% (active)
[14]; [16]
  growth inhibition: 36%
[14]; [17]
  growth inhibition: 93% (active)
[14]; at 50.0 µM
  growth inhibition: 80.2% (active)
[15]; at 1.2 µM
  growth inhibition: 21%
[15]; at 3.7 µM
  growth inhibition: 41%
[15]; at 11.0 µM
  growth inhibition: 57%
[15]; at 33.0 µM
  growth inhibition: 70% (active)
[15]; at 100.0 µM
  growth inhibition: 88% (active)
